The text below walks through data of PubChem BioAssay.

Usually viability stands for a read-out of living cells in per cent, often relative to untreated cells.

Records with an inconclusive call do not appear. The source made the active and inactive calls.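 Rule for the calls, unless noted: active = cell viability at or below a set limit in both duplicate runs, the limit being the all-compound median minus 4 SD (cut at about 23% in these data, passing the limit was not always enough); inconclusive = no clear call, values can overlap the other calls; inactive = the rest.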

The nature of the first test: doxorubicin toxicity protection in MRP-1 cells – H69AR cells, CellTiter-Glo, duplicate, MRP-1 activator project, pilot screen (AID 807;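 active = viability increase at or above a cutoff of the median across tested compounds plus 3 SD, cut at about 8.5% in these data, passing the limit was not always enough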;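 note: compound pretreatment 18-22 h then 72 h combined with doxorubicin; 0% = doxorubicin alone and 100% = vehicle without doxorubicin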). As to conditions: H69AR viability with doxorubicin, CellTiter-Glo luminescence; at 10 µM; stronger effect = higher value.
As for `O=C(CCNS(=O)(=O)c1cccc2nsnc12)NCCc1ccccc1`, the viability increase was -1.34% (inactive).

Regarding `Clc1ccccc1CSc1nnc(-c2cccnc2)n1Cc1ccco1`, the viability increase was -4.89% (inactive).

For the compound `COc1ccc(-c2nnc(SCC(=O)NC(C)c3ccccc3)o2)cc1OC` (stereo not drawn), the viability increase was -1.24% (inactive).

Turning to `O=c1c2ccccc2ncn1-c1ccc2c(c1)OCCO2`, the viability increase was -0.34% (inactive).

In the case of `CC(=O)Nc1ccc(NC2(C)C(=O)c3ccccc3C2=O)cc1`, the viability increase was -1.88% (inactive).

In the case of `C=CCNC(=O)COc1ccc(Br)cc1Cl`, the viability increase is 1.27% (inactive).

With `COc1ccccc1N1CCN(Cc2cc(Br)c(O)c3ncccc23)CC1`, the viability increase is -6.58% (inactive).

Regarding `O=C(CNC(=O)c1cnccn1)Nc1ccc(F)c(F)c1F`, the viability increase is 1.31% (inactive).

In the case of `CCCC(=O)c1ccc(N2CCOCC2)c(F)c1`, the viability increase is 5.59% (inactive).

Turning to `O=C(NCc1ccc(Cl)c(Cl)c1)c1ccco1`, the viability increase was -3.58% (inactive).

Regarding `O=C(NCC1CCCO1)C1CC(=O)N(c2ccc(F)c(Cl)c2)C1` (stereo not drawn), the viability increase was -1.68% (inactive).

Turning to `COC(=O)CCC(=O)Nc1ccc(NC(=O)CCC(=O)OC)cc1`, the viability increase was -1.73% (inactive).

For the compound `CCc1c(C)nc2[nH]nc(-c3ccccc3)n2c1=O`, the viability increase was 0.32% (inactive).

`COC(=O)C1=CN(CC2CCCO2)C=C(C(=O)OC)C1c1ccsc1` (stereo not drawn): the viability increase was -4.97% (inactive).

`COc1cccc(-n2c(Cc3cc(=O)[nH]c(=O)[nH]3)nnc2SCC(=O)N2CCCCC2)c1`: the viability increase was -1.49% (inactive).

With `CCOc1ccc(N(CC(=O)Nc2nccs2)S(=O)(=O)c2c(C)noc2C)cc1`, the viability increase is -1.1% (inactive).

Consider `CC(Oc1ccc(Cl)cc1Cl)C(=O)NCCN1CCOCC1` (stereo not drawn), for which the viability increase was -2.33% (inactive).

Consider `Nc1nonc1C(=O)NCCc1ccccc1`, for which the viability increase was -0.05% (inactive).

Regarding `CCCCn1c(CN2CCN(C(=O)c3ccco3)CC2)nc2c1c(=O)n(C)c(=O)n2C`, the viability increase is -4.33% (inactive).

As for `COc1ccc(CCNC(=O)CCNS(=O)(=O)c2cccc3nsnc23)cc1OC`, the viability increase is -4.88% (inactive).

For `CC(=O)Nc1cc2c(cc1C(=O)c1ccccc1)OCCO2`, the viability increase was -0.99% (inactive).

In the case of `Cc1cc(C)c2c3c(c(-c4ccccc4)n2n1)c(=O)n(C)c(=O)n3C`, the viability increase is -1.8% (inactive).

Regarding `CCOC(=O)NC(Nc1cc(C)ccn1)(C(F)(F)F)C(F)(F)F`, the viability increase was -1.93% (inactive).

A further test is described as follows: viability of HCT116 without oncogenic beta-catenin – human colon tumor cells, pilot screen (AID 823).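 Note: 0% = wells killed by 20 µM Hyamine and 100% = untreated DMSO cell wells.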 As to conditions: HCT116 beta-catenin knockout viability, CellTiter-Glo, 60 h; at 10 µM; stronger effect = lower value. For orientation: In ATP-based viability assays light output follows the ATP content of the culture.
Turning to `Cn1c(Cn2c(=O)sc3ccccc32)nnc1SCC(=O)NCc1ccco1`, the viability is 109% (inactive).

Turning to `CCOC(=O)N1CCN(C(=O)c2ccccc2NC(=O)COc2ccccc2C)CC1`, the viability was 86.3% (inactive).

Turning to `CCCCS(=O)(=O)/C=C\C=C/S(=O)(=O)CCCC`, the viability is 1.4% (active).

Turning to `CC(=O)Oc1c2occc2cc2ccc(=O)oc12`, the viability was 92.7% (inactive).

On to `COc1ccc(Br)cc1C1CC(=O)N2CN(Cc3ccccc3)CSC2=C1C#N` (stereo not drawn), for which the viability is 85% (inactive).

As for `Cc1nn(-c2ccccc2)c2c1C(c1ccccc1)C(C#N)=C(N)O2` (stereo not drawn), the viability is 91.3% (inactive).

Regarding `COc1ccc2cc(CCNC(=O)C3CCCC3)c(=O)[nH]c2c1`, the viability is 109% (inactive).

Take `COc1ccc2nc(NC(=O)C3COc4ccccc4O3)sc2c1` (stereo not drawn): the viability was 100% (inactive).

For `O=C(CSCC(=O)N1CCOCC1)Nc1nc(-c2ccc3c(c2)OCO3)cs1`, the viability is 100% (inactive).

`COC(=O)c1c(C(=O)OC)c2n(c1C)Cc1ccccc1C2`: the viability is 86.6% (inactive).

For `CC(=O)Nn1cc2c(=O)n(C)c(=O)n(C)c2c1`, the viability is 98.3% (inactive).

For the compound `O=C(NCCc1ccccc1)c1ccc(Br)o1`, the viability was 104% (inactive).

As to `O=C(O)CN(Cc1ccco1)S(=O)(=O)c1ccccc1`, the viability was 95.7% (inactive).

Turning to `CC1CN(CCC(=O)Nc2ccc3c(c2)CCC3)CC(C)O1` (stereo not drawn), the viability is 97.5% (inactive).

In the case of `Cc1cc(C)n2nc(SCC(=O)Nc3ccc(F)cc3)nc2n1`, the viability is 111% (inactive).

For `COCCNC(=O)CN(c1cc(C(F)(F)F)ccc1Cl)S(C)(=O)=O`, the viability was 99.9% (inactive).

For the compound `CCN(CC)S(=O)(=O)c1cc(C(=O)Nc2ccc(Cl)cn2)ccc1C`, the viability was 52.9% (inactive).

In the case of `O=C(CCNS(=O)(=O)c1cccc2nsnc12)NCCc1ccccc1`, the viability is 105% (inactive).

As for `Clc1ccccc1CSc1nnc(-c2cccnc2)n1Cc1ccco1`, the viability was 90.4% (inactive).

Consider `COc1ccc(-c2nnc(SCC(=O)NC(C)c3ccccc3)o2)cc1OC` (stereo not drawn), for which the viability is 106% (inactive).

As to `O=c1c2ccccc2ncn1-c1ccc2c(c1)OCCO2`, the viability is 101% (inactive).

Regarding `CC(=O)Nc1ccc(NC2(C)C(=O)c3ccccc3C2=O)cc1`, the viability is 99.4% (inactive).

Take `C=CCNC(=O)COc1ccc(Br)cc1Cl`: the viability is 99% (inactive).

On to `COc1ccccc1N1CCN(Cc2cc(Br)c(O)c3ncccc23)CC1`, for which the viability is 6.37% (active).

Consider `O=C(CNC(=O)c1cnccn1)Nc1ccc(F)c(F)c1F`, for which the viability is 99.9% (inactive).

For `CCCC(=O)c1ccc(N2CCOCC2)c(F)c1`, the viability is 98.7% (inactive).

For the compound `O=C(NCc1ccc(Cl)c(Cl)c1)c1ccco1`, the viability is 90.8% (inactive).

`O=C(NCC1CCCO1)C1CC(=O)N(c2ccc(F)c(Cl)c2)C1` (stereo not drawn): the viability was 86.7% (inactive).

In the case of `COC(=O)CCC(=O)Nc1ccc(NC(=O)CCC(=O)OC)cc1`, the viability is 103% (inactive).

As to `CCc1c(C)nc2[nH]nc(-c3ccccc3)n2c1=O`, the viability was 96.2% (inactive).

Consider `COC(=O)C1=CN(CC2CCCO2)C=C(C(=O)OC)C1c1ccsc1` (stereo not drawn), for which the viability was 92.1% (inactive).

`COc1cccc(-n2c(Cc3cc(=O)[nH]c(=O)[nH]3)nnc2SCC(=O)N2CCCCC2)c1`: the viability was 112% (inactive).

For the compound `CCOc1ccc(N(CC(=O)Nc2nccs2)S(=O)(=O)c2c(C)noc2C)cc1`, the viability was 97.5% (inactive).

For the compound `CC(Oc1ccc(Cl)cc1Cl)C(=O)NCCN1CCOCC1` (stereo not drawn), the viability was 100% (inactive).

As to `Nc1nonc1C(=O)NCCc1ccccc1`, the viability was 116% (inactive).

`CCCCn1c(CN2CCN(C(=O)c3ccco3)CC2)nc2c1c(=O)n(C)c(=O)n2C`: the viability is 101% (inactive).

In the case of `COc1ccc(CCNC(=O)CCNS(=O)(=O)c2cccc3nsnc23)cc1OC`, the viability is 86.5% (inactive).

On to `CC(=O)Nc1cc2c(cc1C(=O)c1ccccc1)OCCO2`, for which the viability is 95.2% (inactive).

In the case of `Cc1cc(C)c2c3c(c(-c4ccccc4)n2n1)c(=O)n(C)c(=O)n3C`, the viability is 101% (inactive).

For `CCOC(=O)NC(Nc1cc(C)ccn1)(C(F)(F)F)C(F)(F)F`, the viability was 104% (inactive).
